Test results from ChEMBL document CHEMBL3988442, “University of Dundee, Small-Polar-MMV Screening Library” (2021).
In all, about 48,000 compounds went through this assay and about 13,000 (27%) showed an effect of 50% or more. The list shows a part of the results.

tested on: Wolbachia pipientis; experiment: Anti-Wolbachia Cell-Based Screen; assay type: functional; set-up: scale not given: in the data most compounds retested in dose-response had high values; settings: 5 µM

SMILES | Percent Effect [%]
CC(C)N1CCOC[C@H]1c1nc(C(C)(C)C)c[nH]1 | -12.91
COc1c(CNCc2ccccc2Cn2cncn2)c(C)nn1C | -0.9882
COc1ccc(Cl)cc1CS(=O)(=O)Cc1cc(C)on1 | 6.419
Nc1no[n+]([O-])c1C(=O)NCc1cccnc1 | 115
CC(C)c1n[nH]c(C(=O)Nc2ccnn2C(C)C)c1Br | -14.02
CC(O)CN1CC2(CCC1=O)CCN(Cc1cc(F)ccc1Cl)CC2 (stereo unspecified) | 0.5458
CC(C)c1cc(C(=O)N2CCN(Cc3ccsc3)CC2)n[nH]1 | 8.435
CC(C)N1C[C@@H](F)[C@@H](OCc2nc3ncccc3[nH]2)C1 | -12.53
CCc1nc(CN2CCN(c3ncnc4cc(F)ccc34)CC2)no1 | -16.98
CC1CN(c2ncnc3ccccc23)CCO1 (stereo unspecified) | -1.794
CC(C)(C)c1cc(=O)n2c(n1)SCC(C(=O)NCc1cccs1)C2 (stereo unspecified) | 98.61
CC(C)C(C)(C#N)NC(=O)Cn1cc(I)cn1 (stereo unspecified) | 3.38
CN(C)C(=O)CS(=O)(=O)Cc1cc(Cl)c2c(c1)OCO2 | 2.003
Cc1nc(CN2CCCC(Nc3ncnc4ccccc34)C2)no1 (stereo unspecified) | -16.22
CS(=O)(=O)Cc1ccc(OCc2ccc(F)cc2)cc1 | -17.41
CC(C)(C)C(=O)NCC(=O)NCC1CCCS1 (stereo unspecified) | -13.47
O=C(c1cc(-c2ccco2)nc2c(Cl)cccc12)N1C[C@H]2CNC[C@H]2C1 | 10.23
Cn1cnc(S(=O)(=O)N2CC3(CCN(c4ccccc4)C3)C2)c1.O=C(O)C(F)(F)F | 94.4
CC(=O)N1CC[C@H]2[C@H](C[C@@H](Cn3cncn3)N2c2nccs2)C1.O=C(O)C(F)(F)F | 4.075
CCCN1CCC(c2nc3ccc(-c4cccc(F)c4)cn3n2)CC1.O=C(O)C(F)(F)F | 109.7
COCC(=O)N1CCCC(c2nc(N)ncc2-c2cccc(F)c2)C1 (stereo unspecified) | 111.1
O=S1(=O)CCCN1Cc1coc(-c2cccs2)n1 | 4.552
O=C(NCCn1nc2ccccn2c1=O)c1cc(C2CC2)[nH]n1 | 7.505
Cc1nn(C)c(Oc2cccc(F)c2)c1NC(=O)C1CCOCC1 | 12.99
Cc1cc(-c2cnn(CCNC(=O)c3cnn(C)c3)c2C2CC2)on1 | 133.8
O=C1CC(c2ccccc2)C2(CCN(C(=O)c3cnccn3)CC2)N1 (stereo unspecified) | -7.237

SMILES | Percent Effect [%]
CNC(=O)C1CCCCN1C(=O)c1csc(-c2ccc(C)cc2)n1 (stereo unspecified) | -3.515
CC(C)Oc1ccccc1C(=O)NC1CC(=O)N(CC(F)(F)F)C1 (stereo unspecified) | -7.447
CC(C)C(C(=O)N1CCN(c2ccncc2)CC1)n1cncn1 (stereo unspecified) | -6.945
CN(C)c1cc(C2CCCN(C(=O)c3noc4c3CCCC4)C2)ccn1 (stereo unspecified) | 145.2
O=C(CCN1CCOC(CNc2cccnn2)C1)NC1CCCCC1 (stereo unspecified) | 89.48
CCSCCC(C)N(C)C(=O)c1ccc(C)o1 (stereo unspecified) | 3.019
C/C=C(/C)C(=O)NS(=O)(=O)c1ccc(C(F)(F)F)cn1 | 4.736
COc1ccc(C(=O)N2CCN(c3cc(CCN)nc(C)n3)CC2)cc1 | -1.227
COc1ccccc1NCC(=O)NCc1ccc(-c2ccn[nH]2)cc1 | -17.15
CC(C)c1nc(C2CCCN2C(=O)c2ccc(N(C)C)nn2)no1 (stereo unspecified) | 2.138
Cc1[nH]nc(CCC(=O)N2CCc3ncnc(NCCO)c3CC2)c1C | 77.14
Cc1cc(C(=O)NC2CCCOc3cc(Cl)ccc32)n(C)n1 (stereo unspecified) | 104.1
Cc1nc(CCN)cc(N2CCOc3ccc(Cl)cc3C2)n1 | 10.69
CC(C)CN(CC(O)c1ccccc1)C(=O)Nc1nccs1 (stereo unspecified) | 92.63
Fc1ccc(-c2cnc(CN3CCCC3Cn3cccn3)o2)cc1 (stereo unspecified) | -6.963
Cn1cc(CN2CCc3ccc(=O)n(Cc4ccncc4)c3CC2)cn1.O=C(O)C(F)(F)F.O=C(O)C(F)(F)F | 104.6
CC(Oc1cccc(Cl)c1)C(=O)Nc1cnn(CCN(C)C)c1 (stereo unspecified) | -6.613
Cc1noc(C2CCN(CC(=O)N3CCNC(=O)C3)CC2)n1 | -10.42
Cc1nnc(SCC(=O)N2CCc3[nH]nc(C4CCC4)c3C2)o1 | -25.51
CSc1ccc(C(=O)C2CCCN(C(=O)CCn3cncn3)C2)cc1 (stereo unspecified) | 108
Cc1cccc2c1nc1n2[C@@H](CNC2CCCCC2)COC1 | -2.586
COc1ccc(N2CCCC3(C2)CN(c2ncccn2)CCO3)cc1 (stereo unspecified) | 2.929
Cc1cccnc1NC(=O)CNC(=O)c1ccccc1Cl | -60.17
O=C(Cc1ccccn1)N1CCC2(CC1)CN(c1ncccn1)CCO2.O=C(O)C(F)(F)F.O=C(O)C(F)(F)F | 8.931
Cc1nc(CCNC(=O)NCc2ccc(N(C)C)nc2)cs1 | 2.776
